An excerpt weighted towards active compounds, which were near 2.7% of everything screened.
IDH1 R132H inh: blocks human mutant IDH1 R132H enzyme; Potency, µM (titrated, usually from 76.6 µM), inactives show top-dose activity change, negative = inhibition, actives largely listed as inhibitors; 390,000 tested, 0.093% active; IDH1-R132H enzyme, NADPH consumption, diaphorase/resazurin fluorescence; also: potency is read from the fitted curve at half-maximal effect; % is scaled to controls: 0 for no effect and ±100 for the full control effect; nearly all actives have a fitted effect of over 65% in size
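IDH1-R132H (0.5 ug/mL dispensed) in pH 7.5 Tris buffer was preincubated 30 min with compound, then given a substrate mix of 0.016 mM NADPH and 2 mM alpha-KG for 80 min at room temperature; remaining NADPH was read by diaphorase/resazurin fluorescence.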
Nrf2 inh: inhibitors of Nrf2 signaling. A549 ARE-Fluc reporter, luciferase luminescence, 18-24 h. Potency, µM (series often up to 46 µM), for the others: at the top dose activity change, negative = inhibition, usual class: inhibitors. 360,000 tested, 2.1% active. AID 504444; also: potency is read from the fitted curve at half-maximal effect; % is scaled to controls: 0 for no effect and ±100 for the full control effect; nearly all actives have a fitted effect of over 60% in size
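Concentration-response testing used A549 ARE_Fluc cells at 5000 cells/well. Following an 18-24 h compound incubation, viability was read by fluorescence (Ex 405/Em 525) and luciferase output by luminescence.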
Nrf2 activator: Nrf2 pathway activation. AREc32 ARE-luciferase reporter (MCF7-derived line), luminescence, 24 h. AID 624171. 410,000 tested, 0.31% active. Potency, µM (doses to about 46.1 µM), without a hit: at the highest dose activation, actives largely listed as activators; also: potency is read from the fitted curve at half-maximal effect; % of control where 0% means no effect; nearly all actives have a fitted effect of over 65% in size
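Luminescent ARE reporter assay in AREc32_Fluc cells: overnight plating at 37 deg C, 24 hr compound incubation, Steady-Glo added, 30 min RT before reading.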
A549 tox: A549 cytotoxicity, counter-screen for Nrf2 inhibitors. A549 ARE-Fluc cells, CellTiter-Fluor viability, 18-24 h. AID 504648. Potency, µM (doses to about 46 µM), for inactives: at the highest dose activity change, negative = cytotoxicity, most hits filed as inhibitors. 390,000 tested, 0.16% active; also: potency is read from the fitted curve at half-maximal effect; % is scaled to controls: 0 for no effect and ±100 for the full control effect
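A549 ARE_Fluc cells in 5% FBS OPTI-MEM were exposed to compounds in concentration-response for 18-24 h at 37 deg C. Viability was read by CellTiter-Fluor fluorescence (Ex 405/Em 525) after 30 min, before the luciferase read.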
LDHA block: blocks human lactate dehydrogenase A; P00338; purified LDHA, NADH/diaphorase-resazurin fluorescence; active compounds read low; activity change, % (values are at about 110 or 230 µM); 480,000 tested, 0.15% active; AID 1347041; in the data active = activity change below about -30%; inconclusive = mostly about -25% to -30%;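 also: plate controls were DMSO wells for no effect and wells without enzyme for full effect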
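Enzyme activity of human lactate dehydrogenase 5 (2 nM; 0.06 mM NADH, 0.2 mM pyruvate, 5 min, RT) is measured via a resazurin/diaphorase fluorescence readout of residual NADH.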
ALOX12 inh: blocks human arachidonate 12S-lipoxygenase. purified 12hLO, xylenol orange hydroperoxide absorbance. Potency, µM (top dose mostly 108 µM), inactives show at the top dose activity change, negative = inhibition, hits mostly inhibitors. 580,000 tested, 1.1% active; also: potency is read from the fitted curve at half-maximal effect; % is scaled to controls: 0 for no effect and ±100 for the full control effect
Target sequence (P18054 whole entry, looked up): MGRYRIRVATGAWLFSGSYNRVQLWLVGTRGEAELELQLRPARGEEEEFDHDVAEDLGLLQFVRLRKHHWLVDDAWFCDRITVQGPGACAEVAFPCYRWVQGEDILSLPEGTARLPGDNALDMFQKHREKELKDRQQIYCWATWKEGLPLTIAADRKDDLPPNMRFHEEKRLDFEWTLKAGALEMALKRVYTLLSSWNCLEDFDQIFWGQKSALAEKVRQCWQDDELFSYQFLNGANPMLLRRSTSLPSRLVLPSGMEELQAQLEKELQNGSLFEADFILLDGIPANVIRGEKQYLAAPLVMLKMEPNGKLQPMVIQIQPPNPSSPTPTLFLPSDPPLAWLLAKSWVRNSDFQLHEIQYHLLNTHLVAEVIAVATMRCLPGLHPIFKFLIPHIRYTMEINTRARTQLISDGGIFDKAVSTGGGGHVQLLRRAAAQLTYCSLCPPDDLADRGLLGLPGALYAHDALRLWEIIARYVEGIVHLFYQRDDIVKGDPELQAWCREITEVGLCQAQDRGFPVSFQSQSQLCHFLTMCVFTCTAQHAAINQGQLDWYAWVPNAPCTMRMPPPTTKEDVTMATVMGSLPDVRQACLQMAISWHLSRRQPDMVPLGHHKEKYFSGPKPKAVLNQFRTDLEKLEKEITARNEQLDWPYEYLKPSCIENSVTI
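Purified human 12hLO (150 nM final) in 25 mM Hepes, 0.01% Triton X-100, pH 7.0 was preincubated 15 min at room temperature with compound. Then 40 uM arachidonic acid was added, 30 min. Hydroperoxide was read by Fe-XO absorbance ratio 573/405 nm.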
Numbers without * were called inactive; i = inactive; ? = inconclusive; · = no result given; [ ] = dose if it differs, or a comment. Unless noted, calls follow the shape of the dose curve; as a rule, active = well fitted curve in the direction sought with a large enough effect; inconclusive = small, poorly fitted or top-dose-only effect, or another doubt; inactive = no such curve, though single readings can be large; an effect the other way counts as inactive or inconclusive.

SMILES | IDH1 R132H inh | Nrf2 inh | Nrf2 activator | A549 tox | LDHA block | ALOX12 inh
COC(=O)CCNC(=O)c1ccc(C#N)cc1 | · | · | · | · | 0 | -7%
CCOC(=O)c1c(-c2ccc(C)o2)csc1NC(=O)COC(=O)c1ccc(NC(N)=O)cc1 | 4% | 16µM* | 19% | -11% | -10 | -1%
CC(=O)c1c(C)[nH]c(C(=O)C(C)Oc2ccc(Cl)cc2Br)c1C (centres undefined) | · | · | · | · | 6 | ?
Cc1ccccc1NC(=O)C1=Cc2sc3c(c2CS1)CCCC3 | · | · | · | · | 5 | 20µM*
Cn1nnc(NC(=S)NC(=O)c2ccco2)n1 | 6% | -11% | 1% | 1% | -1 | ?
CC/C(=N/Nc1cccc(C)c1)c1cnnc(SC)n1 | 4% | -9% | 7% | -7% | 2 | 7.9µM*
CCC(C)(CC(=O)O)Cc1nc2ccccc2s1 (centres undefined) | · | · | · | · | 7 | ?
CCc1nnc(NS(=O)(=O)c2ccc(NC(=O)c3ccc(Cl)cc3)cc2)s1 | 7% | -8% | 0% | 5% | -8 | -11%
COc1cc(NC2CCCCC2O)c2nc(-c3ccc(Cl)cc3)ccc2c1 (centres undefined) | 7% | ? | -3% | 9.2µM* | 4 | ?
Nc1nc2c(s1)C(c1c(Cl)cccc1Cl)CC(=O)N2 (centres undefined) | · | · | · | · | 28 | 14µM*
O=C(Nc1ccc(Cl)c(Cl)c1)Nc1nnc(CSc2ccccc2)s1 | -3% | 7.3µM* | 2% | ? | 0 | -10%
O=Cc1c(-c2ccc(Cl)cc2)[nH]c2ccccc12 | · | · | · | · | 0 | ?
O=C(CSCc1ccc(Cl)cc1)Nc1ccccc1O | 24% | 5% | ? | 0% | -6 | -40%
CC(C)NC(=O)N(C)C[C@H]1Oc2c(NC(=O)Cc3ccccc3)cccc2C(=O)N([C@H](C)CO)C[C@@H]1C | -3% | 14% | 0% | 1% | 1 | -6%
COc1ccc(C2/C(=C(\O)c3ccc4c(c3)CC(C)O4)C(=O)C(=O)N2Cc2cccnc2)c(OC)c1 (centres undefined) | -3% | 0% | 0% | -5% | -5 | 11µM*
CCCOc1ccc(NC(=O)Cc2ccccc2)c2cccnc12 | · | · | · | · | 44 | ?
S=C(NC1CCCCC1)NC12CC3CC(CC(C3)C1)C2 | · | · | · | · | -15 | ?
COc1ccccc1CC(=O)C(C#N)C(=O)NCc1ccccc1 (centres undefined) | · | · | · | · | 7 | -49%
Cc1ccc(-c2csc(=S)n2CC(=O)OCC(=O)NCc2ccco2)cc1 | 4% | 18µM* | 16% | -19% | -1 | ?
CCOc1ccc(NC(=O)CN(C)C(=O)CCc2ccccc2Cl)cc1OCC | 4% | 3% | 0% | 0% | -5 | 2%
COCC(=O)OCC(=O)N1N=C(c2ccc(Cl)cc2)CC1c1ccco1 (centres undefined) | 17% | -1% | 3% | 0% | -11 | -24%
O=C(CSc1nc2nn(-c3ccccc3)c(=O)c-2c2n1CCCCC2)Nc1ccc(F)c(F)c1 | -1% | 18µM* | -1% | ? | 8 | -15%
Cc1cc(C)nc(Nc2n[nH]c(-c3ccc(N)cc3)n2)n1 | 2% | ? | -1% | -1% | 0 | 0%
COc1ccccc1OCC(=O)Nc1ccc(CSc2ccccc2)cc1C | 2% | 10µM* | 0% | -15% | -3 | 0%
Cc1cc(C)nc(SCC(=O)c2ccc(O)c(O)c2)n1 | -7% | 22% | 4% | 3% | 7 | 8.9µM*
O=C(/C=C/c1ccc([N+](=O)[O-])cc1)Nc1cccc(S(=O)(=O)NC2=NCCCCC2)c1 | 6% | 18µM* | 4% | -19% | -7 | 13%
CCCN(CC1CC1)C(=O)CSc1ncnc2sc(C)c(C)c12 | 8% | ? | 1% | -1% | -1 | 2%
Cc1ccc(N=C2NC(=O)/C(=C/C=C/c3ccco3)S2)cc1 | 8% | 28% | 2.5µM* | ? | 5 | 32µM*

Screening results: PubChem, National Center for Advancing Translational Sciences (NCATS)
